The values that follow come from PubChem BioAssay AID1566 (Sanford-Burnham Center for Chemical Genomics, 2009).

Where “and” joins values, the source holds several entries; their conditions need not be identical. Equal values may be shown once. Screen size: about 290,000 compounds; about 1,800 (0.62%) were called active. Cut-off read from the data, not from the text of the source: active = inhibition above about 50%; inactive = the rest. What follows is part of a selection rich in actives, with near analogues and random picks from the rest.

The nature of the assay: NOD2 signaling inhibitors, cell-based, luminescence, uHTS, HEK293 (AID 1566). The conditions noted are these: HEK293 NOD2/NF-kB luciferase reporter, at 4 µM, hits give high values. (Reporter assays use an easily measured gene product as a stand-in for the process of interest.)
As usually defined, the inhibition is the change of the read-out against control, counted positive when it falls. For the compound `Nc1c(NCc2ccccc2F)c(=O)[nH]c(=O)n1Cc1ccccc1`, the inhibition was -4.5% (inactive).
With `Cc1cc[n+](C(C)C(=O)c2ccc(-c3ccccc3)cc2)cc1` (stereo not drawn) the figure was 22.5% (inactive).
Under `CC1(C)N=C(N)N=C(N)N1c1ccc(Oc2ccc(Cl)cc2)c(Cl)c1` stands 58.7% (active).
With `NC(=O)C1CCN(C(=O)C2CCC(=O)N(C3CCCCCC3)C2)CC1` (stereo not drawn) the figure was -3.9% (inactive); with `O=C(NC1CCCCC1)C(c1ccc(F)cc1)N(Cc1cccs1)C(=O)CN1C(=O)c2ccccc2S1(=O)=O` (stereo not drawn), 13.4% (inactive).
As to `Clc1ccc(/C=C/c2nc(Cl)c(-c3ccc(Cl)cc3)c(Cl)n2)cc1`, the inhibition was 15.1% (inactive).
Under `Clc1cccc(Cl)c1C[n+]1ccc2ccccc2c1` stands 18.8% (inactive); under `COCCn1c(C)cc(C2=NNC(=NC(C)(C)C)SC2)c1C`, 4.6% (inactive).
In the case of `Cc1ccc2[nH]c(=O)c3cc(C(=O)N(C)C4CCCCC4)sc3c2c1`, the inhibition is 56.8% (active).
With `CC(Oc1ccccc1)C(=O)NC1=NCCS1` (stereo not drawn) the figure was -34.9% (inactive); with `Cc1nc2sc(C(c3ccc(Cl)cc3)N3CCN(C(=O)c4ccco4)CC3)c(O)n2n1` (stereo not drawn), 1.9% (inactive).
Under `CC1CCN(c2ccc(S(=O)(=O)N3CCC(C)CC3)cc2N)CC1` stands 50.3% (active).
Turning to `COc1ccc(-c2csc(NC(=O)Cc3cc(OC)c(OC)c(OC)c3)n2)cc1OC`, the inhibition is 22.7% (inactive).
Under `Brc1ccc2ncnc(NCc3ccccc3)c2c1` stands 79% (active).
Under `COc1cc(/C=C/C(=O)O)ccc1OCc1ccccc1C#N` stands 18% (inactive); under `Cc1cccc(C)c1NC(=S)NCc1ccncc1`, 7.5% (inactive); under `CN1/C(=C\C=C(/C#N)C(=O)Nc2ccccc2F)C(C)(C)c2ccccc21`, 23.2% (inactive).
Consider `COc1cccc(OCCn2c(C)c(/C=N/n3cnnc3)c3ccccc32)c1`, for which the inhibition was 10.9% (inactive).
Regarding `Nc1nonc1C(=O)N/N=C/c1ccc(Br)o1`, the inhibition is 4.7% (inactive).
In the case of `COc1ccccc1N1CCN(C(=O)c2cc(C(=O)N3CCN(c4ccccc4OC)CC3)cc([N+](=O)[O-])c2)CC1`, the inhibition was 3.5% (inactive).
Under `Cc1c(NC(=O)c2ccccc2)cccc1[N+](=O)[O-]` stands 21.3% (inactive); under `O=C(Nc1c(-c2ccc(F)cc2)nc2ccccn12)c1ccc(F)cc1`, 79.7% (active).
Under `Cc1oc(-c2ccc(Cl)cc2)nc1CN1CCCN(C(=O)c2ccco2)CC1` stands 18.6% (inactive); under `CCN(CC)CCCNc1ncnc2ccccc12`, 9.5% (inactive).
Regarding `CC(=O)Nc1c(-c2ccc(F)cc2)nc2ccccn12`, the inhibition is -10.8% (inactive).
Under `CCn1cc(CNC(=O)c2ccc3nc(Cc4ccc(OC)cc4)oc3c2)cn1` stands 54.1% (active); under `Cc1ccc2c(c1)sc(-c1ccc(N(C)C)cc1)[n+]2C`, 51% (active); under `COc1ccc(-c2nc3ccccc3n2Cc2ccccc2)cc1`, -2.8% (inactive).
With `CC1=C(C)C(=O)C(N2CCOCC2)=CC1=O` the figure was 12.8% (inactive).
With `O=c1[nH]c(SCc2ccccc2F)nc2ccccc12` the figure was 8.9% (inactive); with `Cc1cc(C)n(C(C)CC(=O)N2CCc3ccccc32)n1` (stereo not drawn), 14.5% (inactive); with `CC1Cc2ccccc2N1c1ncnc(N)c1[N+](=O)[O-]` (stereo not drawn), 82.8% (active).
For the compound `COC(=O)COc1ccc(S(=O)(=O)Nc2cc([N+](=O)[O-])ccc2C)cc1`, the inhibition is 8.7% (inactive).
With `O=C(NCCc1ccc(F)cc1)Nc1ccccc1` the figure was -13.6% (inactive); with `Cc1cc(/C=N/Nc2ccc([N+](=O)[O-])cn2)c(C)n1-c1ccccc1`, 8.4% (inactive); with `CCN(CC)C(=O)c1ccc2c(=O)n(Cc3ccc4c(c3)OCO4)c(=S)[nH]c2c1`, 10.2% (inactive).
For `COC(=O)c1c(NC(=O)c2ccc(OC(C)C)cc2)sc2c1CC(C)(C)NC2(C)C`, the inhibition is 7.3% (inactive).
Under `Cc1cc2cc(CNC(=S)Nc3ccc(OC(F)F)cc3)ccc2[nH]1` stands 4.6% (inactive); under `CCCCOC(=O)C1=C(C)NC(=O)NC1c1ccc([N+](=O)[O-])s1` (stereo not drawn), 17.4% (inactive); under `COc1ccccc1-n1c(-c2ccccc2)c[n+]2c1CCc1ccccc1-2`, 49% (inactive) and 41.3% (inactive).
Under `COc1ccc(Cc2nnc(SCc3ccc([N+](=O)[O-])cc3)o2)cc1` stands 56.9% (active).
With `COc1cc2ccccc2cc1C(=O)Nc1ccc(NC(=O)c2cccs2)cc1` the figure was 60.7% (active); with `Cc1c(NP(=O)(Oc2ccccc2F)Oc2ccccc2F)c(=O)n(-c2ccccc2)n1C`, 7.9% (inactive); with `Cc1nnc(NC(=O)c2c(-c3ccccc3)noc2C)s1`, 4.4% (inactive).
On to `Cc1ccc(NC(=O)c2cc(C)nc3ccccc23)c(C)c1`, for which the inhibition is 1.4% (inactive).
For the compound `COc1ccc(C)cc1NS(=O)(=O)c1ccc(-c2cnc(C3CC3)o2)cc1`, the inhibition was 27.1% (inactive).
With `N#C/C(=C(/O)COC(=O)c1ccc(C#N)cc1)c1nc2ccccc2s1` the figure was -9.9% (inactive); with `Cc1ccc(C(=O)O/N=C(\N)c2ccccn2)cc1`, -94.8% (inactive).
With `Cc1noc(C)c1C(=O)N1CCC2(CC1)Oc1ccc(F)cc1C(=O)C21CC(c2ccc(Cl)cc2)=NO1` (stereo not drawn), the inhibition was 13% (inactive).
With `O=C1OCCC1Sc1nnc(-c2ccc3c(c2)OCO3)o1` (stereo not drawn) the figure was 28% (inactive).
With `CC(=O)Nc1cc2nn(-c3ccccc3)nc2cc1Cl` the figure was -133% (inactive).
Under `CC(=O)c1c(C)oc2ccc(OCc3ccccc3)cc12` stands -10.9% (inactive).
`COc1ccccc1N1CCN(C(=O)c2sc3nc(C)nc(N4CCN(c5ccccn5)CC4)c3c2C)CC1`: the inhibition was 16% (inactive).
With `Cc1cc(C2=NNC(=NC3CC3)SC2)c(C)n1-c1ccccc1F` the figure was 88.9% (active).
With `CN1CCN(C(=O)C2CC(=O)N(c3ccc(Cl)cc3)C2)CC1` (stereo not drawn) the figure was -8.8% (inactive).
Under `CCN1CCN(Cc2ccc(NC(=O)c3ccc(C)c(NC(=O)c4cccc5[nH]ccc45)c3)cc2C(F)(F)F)CC1` stands -20.7% (inactive).
For the compound `Cc1cc(/C=c2\sc3nc4ccccc4n3c2=O)c(C)n1-c1ccc(C(=O)O)cc1`, the inhibition is -0.4% (inactive).
Under `COC(=O)CCn1nnc(-c2ccc(C)cc2)n1` stands -23.2% (inactive); under `O=C(/C=C\Nc1ccccn1)c1ccccc1`, -121% (inactive); under `CCSc1nsc(NC(=O)Nc2cccc(OC)c2)n1`, 17.5% (inactive).
In the case of `Cc1c(CC(=O)N[C@@H](C)C(=O)O)c(=O)oc2cc3occ(-c4ccccc4)c3cc12`, the inhibition is 14% (inactive).
Regarding `COc1cccc(OC)c1C(=O)Nc1ccc(N2CCN(C(=O)c3ccco3)CC2)cc1`, the inhibition is 0.8% (inactive).
With `CCCc1nc2ccccc2c(=O)n1CCc1ccccc1` the figure was -5.9% (inactive).
Under `CCOC(=O)CN1C(=O)S/C(=C/c2ccc(O)c([N+](=O)[O-])c2)C1=O` stands -11.2% (inactive); under `O=C1CCCN1CCCNS(=O)(=O)c1ccc(Br)cc1`, 6.2% (inactive); under `CCCC(=O)N1CCN(c2ccc([N+](=O)[O-])cc2Cl)CC1`, -6.8% (inactive).
Under `CCOc1ccc(C(=O)CCC(=O)O)cc1` stands 16% (inactive); under `COc1ccc(NC(=S)NCCc2ccccc2)c(C)c1`, 1.7% (inactive).
With `CCOC(=O)c1c(NC(=O)CSc2n[nH]c(-c3ccco3)n2)sc(C)c1C`, the inhibition is 11.6% (inactive).
With `CCCCCCn1c(NCC)nc2c1c(=O)n(C)c(=O)n2C` the figure was 30% (inactive).
With `CCCCCCc1cc2cc(C(=O)Nc3ccccc3)c(=O)oc2cc1O` the figure was -36.8% (inactive).
With `O=C(Nc1nc2ccc(F)cc2s1)c1ccccn1` the figure was 82.1% (active).
On to `CCOC(=O)N1CCC(N2CCN(Cc3ccc(C)o3)C(CCO)C2)CC1` (stereo not drawn), for which the inhibition was 2.4% (inactive).
Under `CCOC(=O)C1=NN(c2ccccc2)C2C(=O)N(c3ccccc3OC)C(=O)C12` (stereo not drawn) stands 21.2% (inactive).
Turning to `CCOCC(=O)Nc1ccccc1C(=O)O`, the inhibition is 5.3% (inactive).
Consider `O=C(O)CSc1ncnc2sc(-c3ccccc3)cc12`, for which the inhibition is 15.1% (inactive).
Under `COc1ccc(C(=O)Nn2c(SCc3cccc([N+](=O)[O-])c3)nc3ccccc3c2=O)cc1` stands 40.4% (inactive); under `CNC(=O)NNC(=O)c1csc(-c2ccc(C(F)(F)F)cc2Cl)n1`, 14.2% (inactive).
Under `CCOC(=O)N1CCC(NC(=O)c2ccc3c(c2)N(C)CCS3)CC1` stands 4.6% (inactive); under `CCOc1ccc(NC(=O)CC2C(=O)N(c3ccccc3)C(=O)N2CCc2cccs2)cc1` (stereo not drawn), 23.4% (inactive).
As to `CCCn1c(=O)c(C(=O)Nc2c(C)n(C)n(-c3ccccc3)c2=O)c(O)c2ccccc21`, the inhibition was 0.6% (inactive).
With `COC(=O)C1(Cc2cc(-c3cccnc3)no2)CCN(C(=O)OC(C)(C)C)CC1` the figure was 15.6% (inactive).
Under `Cc1cccc(NC(=O)CSc2ncnc3sc(C)c(C)c23)n1` stands 36.5% (inactive); under `COC(=O)c1ccc(NC(=O)c2ccc3nsnc3c2)cc1`, -7.1% (inactive); under `O=C(NC1CCCCCCC1)c1cc(F)c(F)cc1Cl`, -57.3% (inactive).
With `N#Cc1ccccc1COc1ccc(/C=C/C(=O)O)cc1` the figure was 64.4% (active).
Take `CCCCc1c(C)nc2ccc(Br)cc2c1SCCC#N`: the inhibition is 18% (inactive).
With `COc1ccccc1COc1ccc2c(C)c(CC(=O)O)c(=O)oc2c1C` the figure was 10.3% (inactive).
In the case of `CCN(CC)CCNC(=O)c1cc(S(=O)(=O)N2CCc3ccccc32)cn1C`, the inhibition is 27.1% (inactive).
Under `CC1(C)c2ccccc2N2CCC(=O)NC21/C=C/c1ccco1` (stereo not drawn) stands 3.8% (inactive); under `CC(=C/c1ccccc1)/C=N/Nc1nc(N2CCOCC2)nc(N2CCOCC2)n1`, -9.3% (inactive).
With `Cc1cc(=O)n2nc(N3CCC(C(=O)N4CCN(c5ccccc5)CC4)CC3)sc2n1` the figure was -8.2% (inactive).
Take `C=CCc1cccc2cc(C(=O)Nc3ccccc3C(=O)O)c(=O)oc12`: the inhibition was 62.4% (active).
Under `COc1ccc(CC(=O)Nc2ccc(OC)nc2)cc1` stands 6.1% (inactive).
Under `COc1ccc(S(=O)(=O)N/N=C\c2ccc3c(c2)OCO3)cc1` stands 29.5% (inactive); under `COc1ccc(NS(=O)(=O)c2ccc3c(c2)OCCO3)cc1OC`, 52.2% (active).
With `O=c1c2ccccc2cnn1-c1nc2ccccc2[nH]1`, the inhibition was 87.6% (active).
For `Cc1ccc2cccc(OCC(=O)c3cc(C)n(Cc4ccco4)c3C)c2n1`, the inhibition was -10.4% (inactive).
